Test results taken from paper PMC4336329 (PLoS ONE, 2015).
Out of some 310,000 compounds screened, about 14,000 (4.5%) showed an effect of 50% or more. The effect is printed as a negative number. This excerpt belongs to a sample that is enriched for strong results.

Biological target: human ether-à-go-go-related gene (hERG) potassium channel (human, UniProt Q12809)
Experiment: primary screen, population patch clamp on CHO cells stably expressing hERG; higher = less effect of the substance
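Also: peak tail current of the secondary pulse compared with the same well before compound.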

human ether-à-go-go-related gene (hERG) potassium channel, sequence (Q12809 whole entry, looked up): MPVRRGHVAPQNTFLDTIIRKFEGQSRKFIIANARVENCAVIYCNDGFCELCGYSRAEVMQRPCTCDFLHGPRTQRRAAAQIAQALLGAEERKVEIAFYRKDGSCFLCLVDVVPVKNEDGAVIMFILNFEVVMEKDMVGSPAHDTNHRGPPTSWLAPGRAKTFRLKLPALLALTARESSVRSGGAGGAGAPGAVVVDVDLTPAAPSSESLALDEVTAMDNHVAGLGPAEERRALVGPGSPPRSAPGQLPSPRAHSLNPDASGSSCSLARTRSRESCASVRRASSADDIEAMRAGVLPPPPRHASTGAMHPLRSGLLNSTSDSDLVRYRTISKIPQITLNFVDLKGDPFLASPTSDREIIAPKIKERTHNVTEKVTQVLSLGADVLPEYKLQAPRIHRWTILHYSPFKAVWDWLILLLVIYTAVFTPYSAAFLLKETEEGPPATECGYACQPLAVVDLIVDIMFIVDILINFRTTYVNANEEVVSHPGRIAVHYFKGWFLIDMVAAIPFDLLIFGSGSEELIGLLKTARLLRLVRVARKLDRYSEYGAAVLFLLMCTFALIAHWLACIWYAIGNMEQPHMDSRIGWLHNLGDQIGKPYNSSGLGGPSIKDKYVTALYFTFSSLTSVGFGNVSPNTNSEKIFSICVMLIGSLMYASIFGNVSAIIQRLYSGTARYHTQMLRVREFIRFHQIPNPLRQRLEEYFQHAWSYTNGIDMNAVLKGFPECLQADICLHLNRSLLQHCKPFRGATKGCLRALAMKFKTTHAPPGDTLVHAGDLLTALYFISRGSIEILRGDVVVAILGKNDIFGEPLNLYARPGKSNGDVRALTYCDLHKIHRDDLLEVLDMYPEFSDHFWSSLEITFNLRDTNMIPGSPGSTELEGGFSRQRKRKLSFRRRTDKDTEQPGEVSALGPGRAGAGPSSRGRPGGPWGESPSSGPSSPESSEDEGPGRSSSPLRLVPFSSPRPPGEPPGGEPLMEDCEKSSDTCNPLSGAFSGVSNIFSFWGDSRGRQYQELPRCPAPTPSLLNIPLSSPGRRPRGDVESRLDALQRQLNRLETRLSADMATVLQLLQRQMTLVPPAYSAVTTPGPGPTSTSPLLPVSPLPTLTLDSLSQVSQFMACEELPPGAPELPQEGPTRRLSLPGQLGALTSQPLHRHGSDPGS

Structure (SMILES)	hERG current change (%, negative = inhibition) at 10uM [%]
CCN1CCN(C(=O)Cc2c(C)n(C(=O)c3ccc(Cl)cc3)c3ccc(OC)cc23)CC1.Cl	-38.6
CC(C)CN(C(=O)COC(=O)C(C)N1C(=O)c2ccccc2C1=O)c1c(N)n(Cc2ccccc2)c(=O)[nH]c1=O (centres unmarked)	-7.78
COc1cc2c3nnc(-c4ccc(F)cc4)c-3cn(Cc3ccccc3)c2cc1OC	-37.1
COc1ccc(C(=O)Nc2ccccc2C(=O)NC(C)C)cc1OC	-6.82
O=C(c1cccnc1)N1CCN(S(=O)(=O)c2ccc(S(=O)(=O)N3CCCC3)cc2)CC1	9.65
CCOC(=O)C1CCCN(C(=O)c2cc(Nc3ccc(OC)c(OC)c3)nc3ccccc23)C1 (centres unmarked)	-14.9
COC(=O)c1ccccc1S(=O)(=O)N1CCC(C(=O)OC(C)C(=O)Nc2ccccc2OC)CC1 (centres unmarked)	-51.3
O=C(NCC1CCCN(Cc2ccc3nonc3c2)C1)c1cccc(C(F)(F)F)c1 (centres unmarked)	-61.5
COc1ccc(CCN(C)CC(=O)Nc2ccc(F)c(Cl)c2)cc1OC	-35.3
O=C(O)CCC(=O)N1CCN(c2nc(-c3ccccc3)c3ccccc3n2)CC1	13.7
CCCn1c(NC(=O)CCS(=O)(=O)c2ccc(C)cc2)nc2ccccc21	-24.2
C=CCSc1nnc(NC(=O)c2cccc(S(=O)(=O)N3CCOCC3)c2)s1	-11.1
O=C(c1cnsn1)N1CCC(CO)(Cc2cccc(F)c2)CC1	10.8
CCc1c(C)nc2c(OC)cccc2c1Cl	-2.25
Cc1ccccc1N=C1N=C(N)c2ccccc21	-2.13
Cc1ccc(Oc2ccc(OCC(=O)NC(C)C(=O)O)cc2)cc1 (centres unmarked)	-25.1
COc1ccc(C(=O)NCc2ccc(N3CCN(C)CC3)cc2)cc1	5.1
COc1cccc(C2c3[nH]c4ccccc4c3CCN2Cc2cnn(C)c2)c1 (centres unmarked)	-69.6
C=CCNC(=O)C1CCN(c2ccc(S(=O)(=O)N3CCOCC3)cc2[N+](=O)[O-])CC1	-24
CC(=O)c1cccc(CN2CCC(n3nccc3NC(=O)CCc3ccccc3)CC2)c1	-25.1
O=C(c1cccc(C(=O)N2CCN(c3ccccc3)CC2)c1)N1CCN(c2ccccc2)CC1	-41.7
CC(=O)N1CCCN(Cc2cn(-c3cc(C)ccc3C)nc2-c2ccccc2)CC1	-30.3
Br.Cc1cc(C)cc(OCC(=O)NN2Cc3ccccc3C2=N)c1	-11.6

Structure (SMILES)	hERG current change (%, negative = inhibition) at 10uM [%]
O=C(Nc1ccccc1F)c1ccc2c(c1)CCN2S(=O)(=O)c1ccccc1	19.5
CCOC(=O)C1CCCN(CC(O)COc2ccc(OC)cc2C(C)(C)C)C1 (centres unmarked)	-61.4
Cc1cc(C)cc(N(C(=O)c2ccco2)C(C(=O)NC2CCCC2)c2ccncc2)c1 (centres unmarked)	9.94
N#Cc1c(NCCCO)nc(NCc2ccccc2)c2c1CCN(Cc1ccccc1)C2	-43.4
CCOc1ccc(OCC)c(S(=O)(=O)NCc2ccccc2)c1	-10.1
O=C(Nc1ccccc1N1CCCC1)c1ccc2ccccc2c1	8.73
CC(C)N1CCN(Cc2ccc(-c3ccccc3Cl)o2)CC1CCO (centres unmarked)	-54.8
O=S(=O)(c1ccccc1C(F)(F)F)N1CCN(S(=O)(=O)c2ccccc2C(F)(F)F)CC1	-2.32
Cc1ccc(S(=O)(=O)N2CCOCC2)cc1NC(=O)c1cc(-c2ccccn2)nc2ccccc12	-46.7
CCOC(=O)N1CCN(C(=O)Cn2c(C)cc3ccccc3c2=O)CC1	3.68
Cc1cc(C)cc(NC(=O)CCCn2nc(C)c3c(C)n(-c4ccccc4)nc3c2=O)c1	-4.07
Cc1c(C(=O)N(Cc2cccs2)C2CCS(=O)(=O)C2)oc2ccccc12 (centres unmarked)	-50.2
Cc1cc(C(=O)Nc2ccc3ccccc3c2)c(C)o1	6.68
COC(=O)c1cc(C(=O)OC)cc(-n2c(C)cc(C(=O)CC#N)c2C)c1	-31.2
C/C=C/c1cc(CN2CCN(c3ccc(OC)cc3)CC2)c(O)c(OC)c1	-68.7
O=C(Nc1ccc(N2CCOCC2)c(Cl)c1)c1ccccc1F	3.56
CCOCCn1c(CN2CCN(C)CC2)nc2c1c(=O)n(C)c(=O)n2C	3.97
Cc1ccc(N/N=C/c2ccncc2)cc1.Cl	4.03
O=C(Nc1cccc(S(=O)(=O)N2CCCC2)c1)c1cccc(OC(F)F)c1	-56.4
Cc1ccc(N(CC(=O)N2CCCCC2)S(=O)(=O)c2ccc(C)cc2)cc1	-20.9
O=C(CN1C(=O)c2ccccc2S1(=O)=O)NCCSCc1c(F)cccc1Cl	-29.7
O=C(NCc1ccccc1)[C@]1(C(F)(F)F)C[C@H](CCc2ccccc2)CCCO1	3.84
Clc1ccc(Cn2nnc(-c3ccc(N4CCOCC4)cc3)n2)cc1	4.16

Structure (SMILES)	hERG current change (%, negative = inhibition) at 10uM [%]
O=C(Cc1ccccc1)Nc1cccc(N2C(=O)C=CC2=O)c1	-4.45
Cc1noc(C)c1S(=O)(=O)N1CCCC(C(=O)Nc2nccs2)C1 (centres unmarked)	-13.6
COc1cccc(NC(=O)Cc2nnc(SCC(=O)NC(C)c3ccccc3)n2C)c1 (centres unmarked)	15.1
CC(=O)Nc1cccc(NC(C)=O)n1	19.6
O=C(NNC(=S)Nc1ccc(Cl)cc1Cl)c1cccnc1	8.1
CSc1ccc(CN2CCN(C(C)C)C(CCO)C2)cc1 (centres unmarked)	-24
COc1cc(CNCCN2CCOCC2)ccc1OCc1cccc(Cl)c1.Cl	-63.2
CCOC(=O)C1CCN(C(=O)CN(c2ccc(OC)c(OC)c2)S(=O)(=O)c2ccccc2)CC1	-14.7
C/C(=N\NC(=O)c1nnn(-c2nonc2N)c1-c1ccc2c(c1)OCO2)c1cccs1	5.22
CN(C)CCN(C(=O)c1ccc(C(=O)c2ccccc2)cc1)c1nc2cc3c(cc2s1)OCCO3.Cl	-12.4
O=C(Nc1ccncc1)c1ccc([N+](=O)[O-])cc1Cl	-3.15
O=C(N/N=C/c1ccc(O)c([N+](=O)[O-])c1)C1CC1(c1ccccc1)c1ccccc1 (centres unmarked)	-50.7
Cl.O=C(COc1ccc(Br)cc1CNC1CCCC1)Nc1ccccc1	-73.1
CCN(CC)CCCN1CC(O)=C(c2nc3ccccc3s2)C1=N	-34.2
C/C(=N\NC(=O)c1ccc(C)cc1C)c1ccc(-n2ccnc2)cc1	-16.6
COc1ccc(NC(=O)C(c2ccccc2)N(C)C(=O)c2cnccn2)cc1 (centres unmarked)	1.47
NCCNc1ccc([N+](=O)[O-])c2cccnc12	1.29
O=C(N/C(=C\c1ccccc1)C(=O)N1CCOCC1)c1ccccc1Cl	0.479
COc1ccccc1-c1nc(SCC(=O)O)n[nH]1	-1.65
Cc1nn(-c2cccc(Cl)c2)c2nc(-c3ccncc3)cc(C(=O)N3CCOCC3)c12	-62.3
CC(=O)N1CC2(C)CN(C(C)=O)CC(C)(C1)C2	23.8
O=c1c(Cc2c(F)cccc2Cl)c(O)ccn1Cc1ccc(F)cc1	-0.211
CCOc1cc(/C=C/C(=O)c2ccc(OC)c(CN3CCOCC3)c2)cc(Br)c1O	-32.5

Structure (SMILES)	hERG current change (%, negative = inhibition) at 10uM [%]
CCC1(C)Cc2c(sc3c2c(=O)n(-c2ccccc2)c(=O)n3C)CO1 (centres unmarked)	5.26
Cc1ccc(S(=O)(=O)N2CCN(CC(O)COc3ccccc3)CC2)cc1 (centres unmarked)	-16.2
O=C(Nc1ccccc1N1CCN(c2ccccc2)CC1)c1ccccc1F	8.96
Cc1cc(N2CCN(C3CCCCC3)CC2)n2nc(C)nc2n1	-57.7
CCNS(=O)(=O)c1ccc2nc(NC(=O)c3cccnc3)sc2c1	-1.78
CCOc1ccc(-c2nc(CN3CCCCC3CCn3cccn3)c(C)o2)cc1 (centres unmarked)	-71.5
O=C(COc1ccc(S(=O)(=O)N2CCOCC2)cc1)NCCc1ccccc1	-13.4
CSc1oc(-c2ccc(F)cc2)nc1S(=O)(=O)c1ccc(F)cc1	3.51
CCN(CC(=O)NCc1ccc(F)cc1)Cc1nc2cc(Cl)ccc2c(=O)[nH]1	-72.6
OC(CNCC1CCCCC1)COc1ccccc1 (centres unmarked)	-0.428
CCCCn1c(O)c(N=NC(=O)c2ccncc2)c2cc(Br)ccc21	-68.1
Cc1ccc2nc3c(c(Nc4ccc5c(c4)OCCO5)c2c1)CCC3.Cl	-51.7
COc1ccc(C(=O)Nc2ccnn2C2CCN(C(C)CSC)CC2)cc1 (centres unmarked)	1.28
CC(C(N)=O)N1CC(c2ccc(Cl)cc2)CC1=O (centres unmarked)	-10.8
Cc1ccc2nc(-c3ccncc3)cc(C(=O)Nc3ccc4c(c3)OCCO4)c2c1	3.46
Cc1c(NC(N)=O)c(=O)n(-c2ccccc2)n1C	3.79
CCOc1ccc(CNc2ccc3c(c2)ncn3C(C)(C)C)cc1	-58.6
CCOc1ccc(S(=O)(=O)N2CCOCC2)cc1[N+](=O)[O-]	-52.2
Cc1cc(C(=O)CSc2cccc[n+]2[O-])c(C)n1-c1ccccc1	13.9
CCOc1ccc(S(=O)(=O)N2CCc3ccccc3C2)cc1	9.5
